# Hits are enriched below; roughly 8.9% of the tested compounds scored in any of these assays.
# DRD3 agonist – activates the human D3 dopamine receptor. P35462. D3R DiscoveRx beta-arrestin cells, luminescence, 90 min. max activation, %. 0.58% of 410,000 active. AID 652048; in the data active = max activation above about 30%
# Target sequence (P35462 whole entry, looked up): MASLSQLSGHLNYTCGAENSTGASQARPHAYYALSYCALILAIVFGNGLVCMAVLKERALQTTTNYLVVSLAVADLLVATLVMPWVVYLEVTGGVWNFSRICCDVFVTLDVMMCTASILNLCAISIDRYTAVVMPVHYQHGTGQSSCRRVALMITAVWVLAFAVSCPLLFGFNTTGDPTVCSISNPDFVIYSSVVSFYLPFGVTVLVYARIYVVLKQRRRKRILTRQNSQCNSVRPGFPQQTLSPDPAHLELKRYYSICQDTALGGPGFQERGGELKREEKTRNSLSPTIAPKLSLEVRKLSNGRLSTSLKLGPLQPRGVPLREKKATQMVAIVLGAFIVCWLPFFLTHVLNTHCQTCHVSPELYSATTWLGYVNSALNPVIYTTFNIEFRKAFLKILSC
#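 Cells at 1500/well, incubated overnight, then treated with pinned compounds (dopamine as control) for 90 min at 37 degrees C. DiscoveRx reagent added for 30 - 60 minutes at room temperature; luminescence read.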
# MCF10A rerep – inducers of DNA re-replication in MCF 10A breast cells; Potency, µM (titrated, usually from 46.1 µM), most hits filed as activators; MCF 10A DNA re-replication, Hoechst nuclear intensity, 48 h; AID 624296; 2.9% of 350,000 active; note: nearly all actives have a fitted effect of over 50% in size
# KB-3-1 cytotox – kills parental KB-3-1 adenocarcinoma cells; KB-3-1 viability, CellTiter-Glo ATP luminescence, 72 h; Potency, µM (doses to about 46.1 µM), actives largely listed as cytotoxic; 1.4% of 400,000 active; AID 1347075; note: nearly all actives have a fitted effect of over 60% in size
#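 Using CellTiter-Glo luminescence, growth of non-resistant KB-3-1 adenocarcinoma cells is assessed 72 h after pin-tool compound addition at 37 °C. Normalized responses across the concentration series yield fitted curves.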
# D3 antag – D3 dopamine receptor (human) antagonism. P35462. D3R cells, DiscoveRx beta-arrestin luminescence, antagonist mode; hits give low values. max response, negative = inhibition, %. 2.5% of 360,000 active. AID 652054; in the data active = max response below about -50%; inconclusive = no clear call, values can overlap the other calls
#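 Cells expressing the human receptor were seeded at 1500 cells/well, incubated overnight at 37 degrees C in 5% CO2, then exposed to library compounds with dopamine controls for 90 minutes at 37 degrees C before luminescent detection.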
# KB-V1 cytotox – KB-V1 MDR subline cytotoxicity; AID 1347076; Potency, µM (highest dose often 46.1 µM), usual class: cytotoxic; 3.4% of 400,000 active; KB-V1 MDR cells viability, CellTiter-Glo, 72 h; note: nearly all actives have a fitted effect of over 60% in size
#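 KB-V1, DMEM (no phenol red) + 10% FBS; cpd pin-transferred, titration series; 72 h, 37 degrees C; CellTiter-Glo, luminescence. Data normalized, curve-fit.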
# SW480 rerep – induces DNA re-replication in SW480 colon adenocarcinoma cells | SW480 DNA re-replication, Hoechst DNA content imaging, 48 h | Potency, µM (doses to about 46.1 µM), most hits filed as activators | 1.8% of 340,000 active | AID 624297; note: nearly all actives have a fitted effect of over 55% in size
#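 Hoechst fluorescence of nuclei (405 nm excitation, 500-530 nm emission) measured by plate-scanning imager after 48 hr compound exposure at 37 C; re-replication scored as increased number of nuclei with elevated intensity.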
# Numbers stand for hits; i = inactive; ? = inconclusive; nt = not tested or not shown; [ ] = another dose, or the depositor's remark. Unless noted, calls come from the whole dose curve; as a rule, active = well fitted curve in the direction sought with a large enough effect; inconclusive = small, poorly fitted or top-dose-only effect, or another doubt; inactive = no such curve, though single readings can be large; an effect the other way counts as inactive or inconclusive.
SMILES,DRD3 agonist,MCF10A rerep,KB-3-1 cytotox,D3 antag,KB-V1 cytotox,SW480 rerep
O=C(C1=C[C@H](c2coc3ccccc3c2=O)C[C@H](OCc2ccc(CO)cc2)O1)N1CCN(Cc2ccc3c(c2)OCO3)CC1,i,?,i,-50,i,i
COc1cc(C2CC(=O)Nc3c2c(=O)n(C)c(=O)n3C)cc(OC)c1OC (centres undefined),i,nt,i,nt,i,nt
Cc1ccc(C(=O)Nc2ccccc2C(=O)OCc2cc(=O)n3nc(C4CC4)sc3n2)cc1,i,nt,i,nt,?,nt
CC(C)Cc1nc(S(=O)(=O)c2ccc(Cl)cc2)c(N2CCOCC2)o1,i,i,i,-54,?,i[9.22 µM]
O=C(NCc1ccccc1)OCCN1CCN(Cc2ccccc2)CCC1=O,i,i,i,-68,i,i
COc1ccc(OCC(=O)Nc2c(C(=O)N3CCN(c4ccccc4)CC3)oc3ccccc23)cc1,89,nt,i,nt,i,nt
CN=c1scc(-c2ccc([N+](=O)[O-])cc2)n1/N=C/c1ccco1,i,i,i,i,i,i
O=C1CCC(=O)N1CCC(c1ccc(F)cc1)c1ccco1 (centres undefined),i,i,i,i,i,i
Oc1c(Br)cc(/C=N/Nc2nncc3ccccc23)cc1Br,i,21µM,i,i,i,i
COc1ccc(Cn2c(=O)c3[nH]cnc3n(-c3ccccc3C)c2=O)cc1,i,16µM,16µM,i,?,16µM
CCCCC[n+]1cccc2c3ccccc3ccc21,i,i,?,i,i,i
CCCOC(=O)c1ccc(Nc2nc3ccccc3nc2-n2nc(C)cc2C)cc1,i,nt,i,nt,i,nt
COCCNC(=O)CSc1nc(-c2ccccc2)[nH]c1-c1ccc(OC)cc1,i,nt,i,nt,i,nt
CC(C)CN1C(=O)C(=O)N(CC(=O)c2ccc3c(c2)CCCC3)C1=O,i,i,i,i,16.4µM,i
CC(C)NC(=O)/C(=C\c1cccc([N+](=O)[O-])c1)NC(=O)c1ccccc1,i,i,i,-107.1,?,i
Cc1cc(C(=O)CN2C(=O)C(=O)N(Cc3ccccc3)C2=O)c(C)n1Cc1ccccc1,i,i,i,i,20.6µM,i
O=S(=O)(Nc1ccc(-c2nc3cccnc3s2)cc1)c1ccc(Cl)s1,i,8.2µM,i,i,i,i
COc1ccc(OC)c(NC(=O)Cc2coc3cc(C)cc(C)c23)c1,i,i,i,i,16µM,i
O=C(c1ccc(CS(=O)Cc2ccccc2Cl)o1)N1CCN(c2ccccn2)CC1 (centres undefined),i,i,i,i,18µM,i
Cc1cc(Nc2ccccc2)nc(-c2ccccc2O)n1,i,?,i,i,i,i
CCOc1ccc(C(C(=O)Nc2ccc(F)cc2)N(C(=O)Cn2nnc3ccccc32)C2CC2)cc1 (centres undefined),i,i,i,i,23.1µM,?
O=[N+]([O-])c1ccc2c(c1)-c1ccccc1C2=NO,i,i,i,i,?,i
COc1ccc(Cn2c(C(=O)O)c(CNCc3ccco3)c3ccc(OC)cc32)cc1,i,nt,i,nt,i,nt
Cn1c(=S)[nH]c2cc(C(=O)N3CCN(Cc4cccs4)CC3)ccc2c1=O,nt,nt,?,nt,i,nt
CCOC(=O)C1CCN(C(=O)C(CC)c2ccccc2)CC1 (centres undefined),i,i,i,i,i,18.4µM
SMILES,DRD3 agonist,MCF10A rerep,KB-3-1 cytotox,D3 antag,KB-V1 cytotox,SW480 rerep
O=C(c1cc([N+](=O)[O-])ccc1N1CCOCC1)N1CCOCC1,i,i,i,i,i,i
CCN(CC)CCN(Cc1cc2cc3c(cc2[nH]c1=O)OCO3)C(=S)NCCCOC,i,i,i,-52.3,i,i
CCNC(=O)CC1C(=O)N(c2ccc(F)cc2)C(=O)N1CCOC (centres undefined),i,nt,i,nt,i,nt
CCOC(=O)c1nc(NNC(=O)c2ccc([N+](=O)[O-])cc2)sc1C,i,i,18µM,i,?,3.7µM
CCOC(=O)c1ccc(NC(=S)N2CCSC2c2ccc(Cl)cc2)cc1 (centres undefined),i,?,i,i,?,i
C=CCN(c1ccc(OC)cc1)S(=O)(=O)c1ccc(Cl)c(C(=O)OCC(=O)c2c(N)n(C)c(=O)n(C)c2=O)c1,i,i,i,i,16µM,i
Cc1ccccc1C(O)c1ccncc1 (centres undefined),i,i,i,i,i,i
